High-throughput results (PubChem BioAssay)
Shown are actives, neighbours in structure and some others; about 12% of the full set was active somewhere.
Sm TGR block – blocks Schistosoma mansoni thioredoxin glutathione reductase; Potency, µM (top dose mostly 114 µM), most hits filed as inhibitors; AID 485364; purified TGR, DTNB reduction, TNB absorbance 405 nm; 360,000 tested, 3% active; Q962Y6; also: nearly all actives have a fitted effect of over 60% in size
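TGR 20 nM + NADPH 100 uM (dispensed conc.), cpd preinc 15 min RT; start with NADPH (500 uM addition) then DTNB (15 mM addition). Kinetic TNB absorbance, 405 nm filter. Four-parameter Hill fit across titration.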
Pf growth 96h – P. falciparum growth inhibition at 96 hour, primary screen for plastid delayed-death inhibitors; P. falciparum luciferase reporter growth, 96 h; Potency, µM (highest dose often 28.7 µM), usual class: inhibitors; 320,000 tested, 6.9% active
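96 h incubation, 37 C, 5% CO2, of luciferase-reporter P. falciparum-infected RBCs (2% hematocrit, 0.05% parasitemia final) with test compounds; endpoint luminescence.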
Pf growth 48h – P. falciparum growth inhibition at 48 hours (one generation); AID 504832; P. falciparum luciferase growth in erythrocytes, 48 h; 310,000 tested, 5.9% active; Potency, µM (series often up to 28.7 µM), hits mostly inhibitors
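Luminescence readout; reporter = integrated firefly luciferase in P. falciparum. RBC culture at 2% hematocrit, 0.1% parasitemia final, 37 C/5% CO2; decreased signal taken as growth inhibition.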
SARS PLpro yeast – inhibitors of SARS-CoV papain-like protease in yeast; S. cerevisiae expressing SARS-CoV PLpro, growth rescue; Potency, µM (highest dose often 32.9 µM), usual class: activators; 330,000 tested, 0.19% active; AID 485353; calls by dose curve; also: nearly all actives have a fitted effect of over 55% in size
Large screens that a line does not name were inactive. Unless noted, calls follow the shape of the dose curve; as a rule, active = well fitted curve in the direction sought with a large enough effect; inconclusive = small, poorly fitted or top-dose-only effect, or another doubt; inactive = no such curve, though single readings can be large; an effect the other way counts as inactive or inconclusive.

Oc1c(C(c2cccs2)N2CCN(c3ccccc3)CC2)ccc2cccnc12 (stereo unspecified)	Sm TGR block 0.71µM, Pf growth 96h inconclusive, Pf growth 48h inconclusive (no result: SARS PLpro yeast)
CN(O)/C=c1/ccc2c(n1)C(=O)C=CC=2	Pf growth 96h 12µM, Pf growth 48h 8.3µM
COc1ccc(-n2c(CN3CCN(C)CC3)nc3ccc([N+](=O)[O-])cc3c2=O)c(OC)c1	Pf growth 48h inconclusive
COc1ccccc1N1CCN(S(=O)(=O)c2ccc(F)c(C(=O)Nc3ccc(C)c(F)c3)c2)CC1	none (no result: Pf growth 96h, Pf growth 48h, SARS PLpro yeast)
Cc1cccc(-n2c(N)c(C(=O)NCCN3CCOCC3)c3nc4ccccc4nc32)c1	Pf growth 96h 9.3µM (no result: Pf growth 48h)
CC(=O)c1ccc(S(=O)(=O)N2CCN(C(C)=O)CC2)cc1	none
O=C(N/N=C(\c1ccccc1)c1cccnc1)c1ccc(O)cc1	none
CCCCCCCCCCCC(=O)OCC(O)C1OCC(O)C1O (stereo unspecified)	none (no result: Sm TGR block, SARS PLpro yeast)
CC(C)Cn1c(N)c(C(=O)NCCN2CCOCC2)c2nc3ccccc3nc21	Sm TGR block inconclusive, Pf growth 48h 3.7µM
COC(=O)c1c(N)n(CCCN2CCOCC2)c2nc3ccccc3nc12	Pf growth 96h 9.3µM, Pf growth 48h inconclusive
Cc1ccc(C)c(NC(=O)C2C3C=CC(O3)C2C(=O)O)c1 (stereo unspecified)	Sm TGR block 45µM, Pf growth 96h inconclusive
O=C(Nc1ccncc1)c1c(F)c(F)c(F)c(F)c1F	Pf growth 48h 10µM
CCCOc1ccc(/C=C/C(=O)Nc2sc3c(c2C(=O)OCC)CCC(C)C3)cc1OC (stereo unspecified)	none (no result: Pf growth 96h, Pf growth 48h, SARS PLpro yeast)
COc1cc(/C=C2/C(=O)c3cccc([N+](=O)[O-])c3C2=O)c(Br)cc1O	Sm TGR block 35µM
CCOc1ccc2nc(-c3ccccc3)[nH]c2c1	none
O=C(NCC(c1cccs1)N1CCOCC1)c1ccccc1NS(=O)(=O)c1ccc(Cl)c([N+](=O)[O-])c1 (stereo unspecified)	Pf growth 96h 8.3µM, Pf growth 48h inconclusive
CCn1c(=S)sc2c(=O)n(CC(=O)Nc3cccc(Cl)c3)c(C)nc21	Pf growth 96h inconclusive, Pf growth 48h inconclusive
Cc1c(C(c2ccc(F)cc2)c2c(C)n(C)n(-c3ccccc3)c2=O)c(=O)n(-c2ccccc2)n1C	Sm TGR block inconclusive, Pf growth 96h inconclusive
Cc1cccc(C)c1NC(=O)CN(C)CC(=O)Nc1ccccc1Oc1ccccc1	Pf growth 96h 12µM, Pf growth 48h inconclusive
Oc1ccc(N=Nc2ccccc2)o1	Sm TGR block 3.2µM
COCCn1c(=O)[nH]c2cc(C(=O)N3CCN(c4ccccc4)CC3)ccc2c1=O	none
O=C(C1CCN(S(=O)(=O)c2cccs2)CC1)N1CCCCC1	none
Nc1c(C(=O)NCCN2CCOCC2)c2nc3ccccc3nc2n1Cc1ccco1	Sm TGR block inconclusive, Pf growth 96h inconclusive, Pf growth 48h 9.3µM
CCc1c(C)nc(N)nc1N1N=C1SC	Pf growth 96h inconclusive (no result: Pf growth 48h)
O=C(CSc1nccn1-c1cccc(Cl)c1)NC1CCCC1	none
COc1cccc(CNC(=O)CN2C(=O)CSc3c2c(C)nn3-c2ccccc2)c1OC	none (no result: Pf growth 96h, Pf growth 48h, SARS PLpro yeast)
COc1ccc(C(=O)NC(C)CCCC(C)(C)O)cc1OC1CCN(C(C)=O)CC1 (stereo unspecified)	Pf growth 96h 7.4µM
COc1ccc(-c2cn3nc(N4CCCC(C(=O)Nc5cc(C)ccc5C)C4)sc3n2)cc1 (stereo unspecified)	none (no result: Pf growth 96h, Pf growth 48h, SARS PLpro yeast)
C#CCOCCOCCOCCNc1nc(N2CCN(C(=O)[C@H]([C@@H](C)CC)n3cc([C@@H](N)Cc4ccc(O)cc4)nn3)CC2)nc(N2CCN(C(=O)[C@H](CCCCN)n3cc([C@@H](N)CO)nn3)CC2)n1	Sm TGR block 20µM
COc1cc(O)c(C(CCN2CCN(c3ccccc3)CC2)c2cc(OC)c(OC)c(OC)c2)c(OC)c1 (stereo unspecified)	Pf growth 96h 0.928µM, Pf growth 48h 1.31µM
CC1(C)Cc2nc(N)c(C(=O)NCCO)cc2CO1	Pf growth 96h inconclusive
CCOC(=O)c1ccc(NC(=O)c2c(NCc3ccc(OC)c(OC)c3OC)sc3c2CCC(C)C3)cc1 (stereo unspecified)	none (no result: Pf growth 96h, Pf growth 48h, SARS PLpro yeast)
CCc1noc(C)c1C(=O)N1CCCC(N2CCN(c3cccc(Cl)c3)CC2)C1 (stereo unspecified)	Pf growth 96h inconclusive, Pf growth 48h inconclusive
Cc1nc2ccn(Cc3ccco3)c(=O)c2cc1C(=O)NCc1ccc(F)cc1	none (no result: Pf growth 96h, Pf growth 48h, SARS PLpro yeast)
Cc1ccc(Nc2nc(OC(C(F)(F)F)C(F)(F)F)nc(N3CCOCC3)n2)cc1	Pf growth 96h inconclusive, Pf growth 48h inconclusive
Cc1ccc(NC(=O)CN(C)CC(=O)Nc2ccccc2Oc2ccccc2)cc1	Pf growth 48h inconclusive
C=CCn1c(O)c(C(C)=NCCc2ccccc2)c(=O)[nH]c1=O	none (no result: Pf growth 96h)
CCOC(=O)c1c(C)[nH]c(C2=NNC(=Nc3cccc(Cl)c3)SC2)c1C	Pf growth 96h 2.1µM, Pf growth 48h 2.1µM
Nc1c(C(=O)Nc2ccccc2)c2nc3ccccc3nc2n1-c1ccc(O)cc1	Pf growth 48h 13µM
CCOC(=O)C1(CCCc2ccccc2)CCN(C(=O)C2CCCO2)CC1 (stereo unspecified)	Pf growth 48h inconclusive (no result: Sm TGR block)
COc1ccc(OC)c(CN2CCN(C(=O)Cc3ccccc3)CC2)c1	Pf growth 96h 11.7µM
COC(=O)/C=C1\S/C(=N/N=C/c2ccc(Cl)cc2)NC1=O	Pf growth 48h 15µM
COc1ccc(CN2CCNC(=O)C2CC(=O)O)c(OC)c1 (stereo unspecified)	Sm TGR block 35.5µM
CC(=O)NC(Cc1ccc(N(CCCl)CCCl)cc1)C(=O)O (stereo unspecified)	Sm TGR block inconclusive, Pf growth 96h inconclusive
CCOC(=O)c1cnc(-n2nc(C)cc2C)nc1Nc1cccc(C(=O)O)c1	Pf growth 96h inconclusive
O=C(CSc1nccn1-c1ccccc1)NO	Pf growth 96h 0.928µM, Pf growth 48h 2.08µM
CC[C@@]1(C(=O)OC)N[C@H](CN(C)C(=O)Nc2ccc(Cl)cc2)[C@@H]2C(=O)N(Cc3ccccc3)C(=O)[C@@H]21	none (no result: Sm TGR block, Pf growth 96h, Pf growth 48h)
Cc1ccc(-n2c(SCn3nnc4ccccc4c3=O)nnc2-c2cccnc2)c(C)c1	Pf growth 96h inconclusive, Pf growth 48h 10µM
Cc1cc(C(=O)COC(=O)Cc2n[nH]c(=O)c3ccccc23)c(C)n1CC(F)(F)F	Pf growth 96h inconclusive
Cc1ccc(S(=O)(=O)Cc2ccc(C(=O)N3CCN(c4cccc(C)c4C)CC3)o2)cc1	Sm TGR block inconclusive, Pf growth 96h 3.7µM
O=C(Nc1ccc(Oc2ccc(Br)cc2)cc1)C1=CC=CN2CCS(=O)(=O)N=C12	Pf growth 96h inconclusive
O=C1Nc2ccccc2C1(O)Cc1ccncc1 (stereo unspecified)	Pf growth 96h 9.28µM
Cc1ccccc1Nc1cc2ccccc2c(=O)[nH]1	Sm TGR block 3.2µM, Pf growth 48h inconclusive
